In the supplement of paper PMC7156485:
± gives the standard deviation of the averaged measurements.

Experiments:
Conditions in all cases: concentration: 10 µM; 24 h
HCC1569 [1] = assay: cell number relative to DMSO (% of DMSO); higher = more cells (less growth inhibition / toxicity)
Outline: (§1)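 After 24 h at 37 °C with compounds at 10 µM, in triplicate, HCC1569 and TDF cells were fixed with 3.7% formaldehyde. Immunostaining used a rabbit anti-H1.0 antibody and an AlexaFluor 647 secondary, with DAPI, and six fields per well were imaged at ×10. H1.0 nuclear intensity or cell number is presented as percent of the plate control, from the median of replicates, with HCC1569 values smoothed for positional effects.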

TDF [2] = assay: as above
Outline: as §1

TDF [3] = assay: H1.0 immunofluorescence intensity relative to DMSO (% of DMSO); higher = stronger H1.0 induction, active = 120 or more
Outline: as §1

HCC1569 [4] = assay: H1.0 immunofluorescence intensity relative to DMSO (% of DMSO); higher = stronger H1.0 induction, active = 140 or more
Outline: as §1
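Wherever H1.0 immunofluorescence intensity relative to DMSO is given: TDF is a line of transformed human dermal fibroblasts of mesenchymal origin.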
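Wherever cell number relative to DMSO is given: TDF denotes transformed human dermal fibroblasts of mesenchymal origin.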

SMILES	cell number (HCC1569 [1])	cell number (TDF [2])	H1.0 immunofluorescence intensity (TDF [3])	H1.0 immunofluorescence intensity (HCC1569 [4])
CC(C)(C)c1ccc(C(O)CCCN2CCC(C(O)(c3ccccc3)c3ccccc3)CC2)cc1 (configuration not stated) [Terfenadine]	92.7 ± 3.6	97.9 ± 12	107 (inactive)	126 (inactive)
NCCCCC(NC(CCc1ccccc1)C(=O)O)C(=O)N1CCCC1C(=O)O (configuration not stated) [Lisinopril]	105	99.8	97.2 (inactive)	98.8 (inactive)
Cc1[nH]ccc2c1[nH]c1cc(=O)ccc12.Cl.O.O	94	94.7	97.1 (inactive)	94.2 (inactive)
